# Structures can show the parent of a compound that is named as a salt. ± gives the standard deviation of the averaged measurements. Whole data set: some 1,900 compounds, median “normalised cell viability (NPI; 0 = phenylarsine oxide control, 1 = DMSO control)” near 1, cut for the lowest 2% near 0.039. The sample holds the lowest values, similar compounds and a random draw of the others, so the mix is not that of the screen.
# Tested on: NCI-H1944
# Test: normalised cell viability (NPI; 0 = phenylarsine oxide control, 1 = DMSO control) (fraction of DMSO control); NCI-H1944 is a non-small cell lung cancer line; higher = more viable cells (less compound toxicity)
# Conditions: 6 days
# [1] = glucocorticoid arm: hydrocortisone 2.75 uM co-treatment, compound 1 µM
# [2] = glucocorticoid arm: hydrocortisone 2.75 uM co-treatment, compound 5 µM
# [3] = glucocorticoid arm: hydrocortisone 2.75 uM pre-treated 2 days and continued, compound 1 µM
# [4] = glucocorticoid arm: hydrocortisone 2.75 uM pre-treated 2 days and continued, compound 5 µM
# [5] = glucocorticoid arm: vehicle, compound 1 µM
# [6] = glucocorticoid arm: vehicle, compound 5 µM
# 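Also: CTB read-out in 384-well plates, triplicate wells, NPI normalised per plate against 1 µM phenylarsine oxide (0) and 0.1% DMSO (1) controls.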
SMILES,normalised cell viability [1],normalised cell viability [2],normalised cell viability [3],normalised cell viability [4],normalised cell viability [5],normalised cell viability [6]
COc1cc2c(cc1OC)[C@@H](c1ccccc1)CN(C)CC2,0.9913 ± 0.006,1.023 ± 0.0058,1.02 ± 0.011,1.01 ± 0.019,0.9883 ± 0.0015,0.9863 ± 0.0055
Nc1nc(N)c(N=O)c(OCC2CCCCC2)n1,1.02 ± 0.011,1.05 ± 0.017,1.037 ± 0.0058,1.023 ± 0.0058,1,0.978 ± 0.019
Clc1ccc(C2(c3ccc(-c4cn[nH]c4)cc3)CCNCC2)cc1,0.968 ± 0.012,0.9977 ± 0.0021,0.975 ± 0.011,1.006 ± 0.0075,0.9947 ± 0.0051,0.939 ± 0.015
CC(C)NCC(O)c1ccc(O)c(O)c1 (racemic) [(±)-Isoproterenol hydrochloride],1.01 ± 0.011,1.03 ± 0.042,1.01,1.04 ± 0.064,0.99967 ± 0.00058,1.02 ± 0.021
N[C@@H](CCCC(=O)O)C(=O)O [L-2-aminoadipic acid],0.9947 ± 0.0055,0.991 ± 0.015,0.997 ± 0.013,0.97 ± 0.018,0.979 ± 0.014,0.9823 ± 0.0067
O=C(NC1CCNCC1)c1n[nH]cc1NC(=O)c1c(Cl)cccc1Cl,0.225 ± 0.03,0.0298 ± 0.0013,0.349 ± 0.039,0.149 ± 0.015,0.0396 ± 0.029,0.0072 ± 0.00086
NC(=O)Nc1cc(-c2cccc(F)c2)sc1C(=O)N[C@H]1CCCNC1,0.65 ± 0.013,0.45 ± 0.024,0.93 ± 0.021,0.7733 ± 0.0071,0.338 ± 0.012,0.158 ± 0.015
Cc1[nH]c(/C=C2\C(=O)Nc3ccc(S(=O)(=O)N(C)c4cccc(Cl)c4)cc32)c(C)c1C(=O)N1CCN(C)CC1,0.9913 ± 0.0072,0.986 ± 0.012,1.003 ± 0.0058,0.989 ± 0.014,0.969 ± 0.01,0.849 ± 0.036
CN1CCN(C(=O)c2cc3cc(Cl)ccc3[nH]2)CC1,1.027 ± 0.0058,1.023 ± 0.0058,1.013 ± 0.0058,1.03 ± 0.021,1.007 ± 0.0058,1.01 ± 0.01
CN1CCCN(C(=O)c2cccc(-c3ccc(/C=C4/C(=O)Nc5ccc(Cl)cc54)o3)c2)CC1,0.717 ± 0.032,0.214 ± 0.24,0.937 ± 0.021,0.887 ± 0.059,0.282 ± 0.017,0.00113 ± 0.00047
NC1(Cc2ccc(Cl)cc2)CCN(c2ncnc3[nH]ccc23)CC1,0.901 ± 0.034,0.602 ± 0.08,0.934 ± 0.014,0.68 ± 0.045,0.9813 ± 0.0087,0.827 ± 0.068
CC1(C)CCC(NC(=O)[C@@H](N)CCC(=O)O)CC1,0.979 ± 0.013,0.975 ± 0.016,0.999 ± 0.011,0.982 ± 0.046,0.9703 ± 0.0085,0.985 ± 0.012
CC(C)(C(=O)O)c1ccc(C(O)CCCN2CCC(C(O)(c3ccccc3)c3ccccc3)CC2)cc1 (stereo unspecified) [Fexofenadine hydrochloride],1.006 ± 0.0069,1 ± 0.013,0.997 ± 0.013,0.99 ± 0.01,1.003 ± 0.0058,0.9967 ± 0.0035
CC(C)(C)c1ccc(C(O)CCCN2CCC(C(O)(c3ccccc3)c3ccccc3)CC2)cc1 (stereo unspecified) [Terfenadine],0.997 ± 0.0027,0.9833 ± 0.0051,1.03 ± 0.017,1.03 ± 0.017,0.9927 ± 0.006,0.0387 ± 0.043
CC(C)(C(=O)O)c1ccc(C(O)CCCN2CCC(C(O)(c3ccccc3)c3ccccc3)CC2)cc1 (stereo unspecified) [Fexofenadine HCl],1.03 ± 0.01,1.02 ± 0.021,1.037 ± 0.0058,1.05 ± 0.011,0.999 ± 0.011,0.998 ± 0.01
OC(CCN1CCCCC1)(c1ccccc1)C1CCCCC1 (racemic) [DL-Trihexyphenidyl hydrochloride],0.99967 ± 0.00058,0.998 ± 0.013,1.03 ± 0.021,1.02 ± 0.011,0.995 ± 0.007,1.001 ± 0.0085
COc1ccc2c3n(c(=NC(=O)c4cccnc4)nc2c1OC)CCN3,0.911 ± 0.004,0.628 ± 0.018,0.901 ± 0.012,0.663 ± 0.033,0.9907 ± 0.0049,0.85 ± 0.029
O=C(Nc1cccc(Nc2ncc(Br)c(NCCc3cnc[nH]3)n2)c1)N1CCCC1,0.955 ± 0.015,0.805 ± 0.016,0.939 ± 0.0062,0.859 ± 0.02,0.917 ± 0.0095,0.635 ± 0.029
"CCCn1c(=O)c2[nH]c(-c3ccc(S(=O)(=O)O)cc3)nc2n(CCC)c1=O [1,3-Dipropyl-8-p-sulfophenylxanthine]",0.9873 ± 0.0049,0.99 ± 0.01,0.994 ± 0.01,0.986 ± 0.034,0.996 ± 0.016,0.996 ± 0.0061
Cc1cc(N)c2ccccc2[n+]1CCCCCCCCCC[n+]1c(C)cc(N)c2ccccc21 [Dequalinium chloride hydrate],0.888 ± 0.026,0.0383 ± 0.0062,0.963 ± 0.016,0.0385 ± 0.0016,0.991 ± 0.013,0.00579 ± 0.0022
OC[C@H]1O[C@@H](n2cnc3c2N=CNC[C@H]3O)C[C@@H]1O [Pentostatin],1.02 ± 0.011,1.01 ± 0.022,1.03 ± 0.011,1.04 ± 0.01,1.013 ± 0.0058,1.01 ± 0.011
N[C@@H](Cc1ccc(O)c(I)c1)C(=O)O [3-Iodo-L-tyrosine],0.982 ± 0.01,0.973 ± 0.035,0.991 ± 0.006,0.996 ± 0.066,0.999 ± 0.011,0.998 ± 0.01
N[C@H](CO)C(=O)O [D-Serine],1.013 ± 0.0058,1.04 ± 0.06,0.896 ± 0.27,1.02 ± 0.01,1.02,1.017 ± 0.0058
CN1CCc2cc(O)c(O)cc2C(c2ccccc2)C1 (stereo unspecified),1 ± 0.0087,1.02 ± 0.022,0.876 ± 0.23,1.01 ± 0.02,1.02,1.023 ± 0.0058
COc1ncc(-c2ccc3nccc(-c4ccnnc4)c3c2)cc1NS(=O)(=O)c1ccc(F)cc1F,0.264 ± 0.0058,0.231 ± 0.027,0.365 ± 0.025,0.249 ± 0.02,0.0495 ± 0.0081,0.0214 ± 0.0013
CCCS(=O)(=O)Nc1ccc(F)c(C(=O)c2c[nH]c3ncc(-c4ccc(Cl)cc4)cc23)c1F [vemurafenib],1.04 ± 0.011,1.14 ± 0.02,1.03 ± 0.01,1.08 ± 0.01,1.01 ± 0.01,1.037 ± 0.0058
